Screening results from PubChem.
Sampled rows, rich in hits. Any-hit rate of the full collection: about 0.81%.
SRC1 inh – SRC1 coactivator transcriptional activity inhibitors, primary screen, cell-based, luminescence; Nuclear receptor coactivator 1 (Homo sapiens), Q15788; HEK293 GAL4-SRC1 luciferase reporter; AID 588354, 2011; inhibition, % at 3.6 µM; hit rate 0.12% among 360,000;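 active means inhibition above the campaign mean plus 3 SD, with each screening campaign given its own cutoff, cut at about 60% in these data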;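 further: 0% = DMSO treated cells and 100% = gossypol at 36 µM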
LRH-1 inv ag – LRH-1 (NR5A2) inverse agonists, primary screen, cell-based, luminescence, HEK293T, StAR-luciferase reporter; Nuclear receptor subfamily 5 group A member 2 (Homo sapiens), O00482; LRH-1 transfected, 24 h; inhibition, % at 3.6 µM; hit rate 0.13% among 360,000; AID 602396, 2012;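 active means inhibition above the mean inhibition of all tested compounds plus 3 SD, cut at about 73% in these data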;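 further: 0% = DMSO wells and 100% = reporter-only cells lacking LRH-1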
NR2F2 inh – NR2F2 transcriptional activity inhibitors, primary screen, cell-based, luciferase reporter, HEK293T, luminescence; inhibition, % at 8.6 µM; COUP transcription factor 2 (Homo sapiens), P24468; HEK293T NGFI-A luciferase reporter; hit rate 0.7% among 370,000; AID 686940, 2013;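 active means inhibition above a per-plate cutoff, mean inhibition of test wells between control levels plus 3 SD, cut at about 38% in these data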;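 further: cells cotransfected with COUP-TFII expression vector driving the NGFI-A reporter; 0% = median of COUP-TF2 test wells and 100% = reporter-only cells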
NCOA2 inhibitor – inhibition of GAL4-SRC2 driven luciferase reporter, primary screen, SRC2 inhibitor project, cell-based, luminescence; Nuclear receptor coactivator 2 (Homo sapiens), Q15596; HEK293 GAL4-SRC2 luciferase reporter; inhibition, % at 9 µM; hit rate 0.17% among 370,000; AID 651957, 2012;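 active means inhibition above the mean inhibition of all tested compounds plus 3 SD, set per campaign, cut at about 52% in these data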;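 further: 0% = DMSO treated cells and 100% = cells given Gossypol at 36 µM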
SRC3 inh – SRC3 coactivator transcriptional activity inhibitors, primary screen, cell-based, luminescence | inhibition, % at 3.6 µM | Nuclear receptor coactivator 3 (Homo sapiens), Q9Y6Q9 | hit rate 0.17% among 360,000 | HEK293 GAL4-SRC3 luciferase reporter;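 active means inhibition above a per-campaign cutoff, the mean of all compounds plus 3 SD, cut at about 60% in these data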;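 further: 0% = DMSO-treated cells and 100% = gossypol-treated cells at 36 µM; higher means less SRC3-driven luciferase light from the GAL4 reporter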
VP16 Luc counter – Gal4-VP16 luciferase reporter inhibitors, counter-screen for COUP-TFII antagonist project, cell-based, luminescence, HEK293 | shares compounds with NR2F2 inh | inhibition, % at 8.5 µM | hit rate 25% among 2,500 | AID 687007, 2013; in the data active means inhibition above about 13%
COUP-TFII conf – NR2F2 transcriptional activity inhibitors, confirmation, cell-based, luciferase reporter, HEK293, triplicate. inhibition, % at 8.5 µM. HEK293 NGFI-A luciferase reporter, luminescence. hit rate 45% among 2,500. shares compounds with NR2F2 inh;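 active means mean inhibition over three repeats above a set limit taken from the earlier primary screen, cut at about 38% in these data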;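 further: 100% = cells given the luciferase reporter alone without the COUP-TF2 vector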
* = called active by the depositor.

COc1ccc(-c2csc(C(C)(O)c3cccc(OC)c3)n2)cc1 (stereo not drawn) was read as SRC1 inh -23, LRH-1 inv ag 15, NR2F2 inh 36, NCOA2 inhibitor 29 and SRC3 inh 5.
`c1ccc(CCc2nn3c(-c4ccncc4)nnc3s2)cc1` gave SRC1 inh 68*, LRH-1 inv ag 7, NR2F2 inh 51*, NCOA2 inhibitor 45, SRC3 inh 61, VP16 Luc counter 1 and COUP-TFII conf 19.
Screening c1cc2ccn(CC3CC3)c2cc1-c1ccc2ccn(CC3CC3)c2c1 returned NR2F2 inh 7 and NCOA2 inhibitor 6.
For CCN(CC)S(=O)(=O)c1cccc(NC(=O)C(=O)c2c(-c3ccccc3)cc3ccccn23)c1 the results were SRC1 inh -20, LRH-1 inv ag -2, NR2F2 inh 26, NCOA2 inhibitor -3 and SRC3 inh 8.
For Cc1ccc(/C=N\NC(=O)CN2CCN(S(=O)(=O)c3ccc(Br)cc3)CC2)s1 the results were NR2F2 inh 4 and NCOA2 inhibitor -6.
For Clc1ccc(Nc2ncnc3ccc(Br)cc23)cc1 the results were SRC1 inh 31, LRH-1 inv ag 4, NR2F2 inh 33, NCOA2 inhibitor 48 and SRC3 inh 40.
N#Cc1ccccc1OCC(=O)NC(=O)NC1CCS(=O)(=O)C1 (stereo not drawn) was read as SRC1 inh -27, LRH-1 inv ag -28, NR2F2 inh -23, NCOA2 inhibitor -26 and SRC3 inh -6.
For O=C(Nc1ccncc1)C1COc2ccccc2O1 (stereo not drawn) the results were SRC1 inh -15, LRH-1 inv ag -14, NR2F2 inh 13, NCOA2 inhibitor -11 and SRC3 inh -13.
CCCOc1ccc(C(=O)Nc2ccc(S(=O)(=O)NC3=NCCCCC3)cc2)cc1 was read as SRC1 inh -1, LRH-1 inv ag 31, NR2F2 inh 43*, NCOA2 inhibitor 3, SRC3 inh -4, VP16 Luc counter -3 and COUP-TFII conf 10.
Screening COc1ccc(CCC(=O)Nc2ccc(Cl)c(S(=O)(=O)N3CCCC3)c2)cc1 returned SRC1 inh 31, LRH-1 inv ag 27, NR2F2 inh 59*, NCOA2 inhibitor 21, SRC3 inh 19, VP16 Luc counter -1 and COUP-TFII conf 38*.
For Cn1nc(-c2ccccn2)nc2c(=O)n(C)c(=O)nc1-2 the results were SRC1 inh 89*, LRH-1 inv ag 84*, NR2F2 inh 54*, NCOA2 inhibitor 39, SRC3 inh 93*, VP16 Luc counter 30* and COUP-TFII conf 33.
`CC(=O)NC1C(=O)N(CCc2ccccc2)c2ccc(Br)cc21` (stereo not drawn) gave SRC1 inh -3, LRH-1 inv ag 4, NR2F2 inh 15, NCOA2 inhibitor 5 and SRC3 inh 15.
For O=C(O)CCCc1nc(-c2ccccc2)no1 the results were SRC1 inh 7, LRH-1 inv ag 4, NR2F2 inh 14, NCOA2 inhibitor -18 and SRC3 inh -2.
`COc1ccc(CCNC(=O)c2ccc(Cl)c(S(=O)(=O)N3CCCCCC3)c2)cc1` gave SRC1 inh 17, LRH-1 inv ag 26, NR2F2 inh 63*, NCOA2 inhibitor 16, SRC3 inh 12, VP16 Luc counter 5 and COUP-TFII conf 41*.
Screening COc1ccc(-c2cc(C3CCN(c4ccc(C(C)=O)cc4[N+](=O)[O-])CC3)[nH]n2)cc1 returned SRC1 inh 7, LRH-1 inv ag -12, NR2F2 inh 42*, NCOA2 inhibitor 27, SRC3 inh 19, VP16 Luc counter -3 and COUP-TFII conf 19.
Screening Cc1cc(=O)n2c3c(c4c(cc13)c(CN(C)C)cc(=O)n4C)OC2 returned SRC1 inh -13, LRH-1 inv ag 15, NR2F2 inh 78*, NCOA2 inhibitor 58*, SRC3 inh -4, VP16 Luc counter -7 and COUP-TFII conf -1.
